Assay outcomes from PubChem BioAssay.
TRHR agonist-1 = qHTS for Small Molecule Agonists and Allosteric Enhancers of Human TRH Receptor: Primary Screen for Agonists. activation, % at 2 µM. TRHR cells, calcium flux fluo-8, FDSS agonist mode. AID 493084, 2011. 0.18% of 360,000 active; in the data active = activation above about 30%; note: 0% is about no effect
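In this calcium-flux screen, cells bearing human TRHR are dye-loaded with fluo-8, baselined for 10 cycles, then exposed to library compounds; positive kinetic calcium responses during the agonist phase mark hits, with TRH as control.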
TRPML1 agonist = qHTS for Agonists of the Human Mucolipin Transient Receptor Potential 1 (TRPML1) | Mucolipin-1 (Homo sapiens), Q9GZU1 | TRPML1-expressing cells, Ca2+ dye fluorescence, FDSS | activation, % (test concentration not listed) | 0.12% of 410,000 active | AID 624414, 2012; in the data active = activation above about 50%; inconclusive = mostly about 30% to 49%; note: 0% is about no effect
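TRPML1-DL cells, Tet-induced overnight (~16 h, 37 degrees C), loaded 45-90 min at room temperature with Ca8 no-wash calcium dye plus quencher. FDSS fluorescence: 10 s baseline, compound pin-transfer, 110 s agonist read, then EC80 54-4 (4uM final) and 110 s antagonist read.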
TRHR enhancer-1 = qHTS for Small Molecule Agonists and Allosteric Enhancers of Human TRH Receptor: Primary Screen for Enhancers. TRHR cells, fluo-8 calcium fluorescence, EC20 TRH enhancement. AID 493056, 2011. enhancement, % at 2 µM. 0.66% of 360,000 active. Thyrotropin-releasing hormone receptor (Homo sapiens), P34981; in the data active = enhancement above about 30%; note: 0% is about no effect
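Enhancer read-out: after compound pinning and an initial kinetic agonist-mode read, an EC20 of TRH (10 nM final) was injected and fluo-8 calcium signal (Ex 480/Em 530) followed at 1 s/cycle for 100 cycles in TRHR-expressing cells.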
TRPML1 inh = qHTS for Inhibitors of the Human Mucolipin Transient Receptor Potential 1 (TRPML1). Mucolipin-1 (Homo sapiens), Q9GZU1. activity change, negative = inhibition, % (test concentration not listed). TRPML1-inducible cells, Ca2+ dye fluorescence, FDSS; stronger effect = lower value; inhibition of EC80 agonist-evoked calcium signal. AID 624415, 2012. 0.02% of 390,000 active; in the data active = activity change below about -50%; inconclusive = between about -30% and that limit;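 note: stimulus is agonist 54-4 at its EC80 concentration; % is set by controls: 0 for no effect and ±100 for the full control effect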
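Tet-induced TRPML1-DL cells loaded with Ca8 no-wash calcium dye were read kinetically on FDSS. Compound addition was followed by EC80 agonist 54-4 (4 uM final); inhibition was read over 110 s.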
PTAP TSG101 blk = qHTS Assay for Iinhibitors of HIV-1 Budding by Blocking the Interaction of PTAP/TSG101; Tumor susceptibility gene 101 protein (Homo sapiens), Q99816; Potency, µM (highest dose often 115 µM), for the others: top-dose activity change, negative = inhibition, actives largely listed as inhibitors; Fluorescence polarization, FITC-PTAP peptide / Tsg101 binding; AID 493005, 2010; 340,000 tested, under 10 active; active = well fitted inhibition curve with a large enough effect in the main read-out, with a control signal flat, not every such curve was filed as active; inconclusive = small, poorly fitted or top-dose-only effect, or effect the other way, or a change in a side signal; inactive = no such curve, though single readings can be large or run the other way; note: potency is the fitted concentration of half-maximal effect; % of control where 0% means no effect
Target sequence (Q99816 whole entry, looked up): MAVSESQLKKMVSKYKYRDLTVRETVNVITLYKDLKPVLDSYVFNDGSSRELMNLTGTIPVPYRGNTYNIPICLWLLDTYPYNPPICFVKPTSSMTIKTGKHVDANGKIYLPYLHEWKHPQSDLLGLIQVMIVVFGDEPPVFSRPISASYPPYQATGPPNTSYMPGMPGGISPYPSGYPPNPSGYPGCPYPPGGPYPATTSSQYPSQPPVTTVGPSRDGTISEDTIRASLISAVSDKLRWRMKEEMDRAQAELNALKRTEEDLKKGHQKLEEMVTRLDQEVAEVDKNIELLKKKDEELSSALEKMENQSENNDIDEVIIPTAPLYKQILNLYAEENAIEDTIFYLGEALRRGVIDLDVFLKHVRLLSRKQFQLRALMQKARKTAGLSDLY
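Fluorescence anisotropy tracks displacement of a FITC-tagged PTAP peptide (50 nM) from the Tsg101 binding domain (10 uM), following a 20 min room-temperature incubation at pH 7.5.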
TRHR enhancer-2 = qHTS for Small Molecule Agonists and Allosteric Enhancers of Human TRH Receptor: Confirmation Screen for Enhancers. shares compounds with TRHR enhancer-1. TRH receptor cell assay, enhancer confirmation qHTS. activity change, negative = inhibition, % at 46.1 µM. 970 tested, under 10 active. AID 493076, 2011;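 note: compound effect scored on response to added TRH at EC20 of 10 nM; 0% is about no effect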
TRHR agonist-2 = qHTS for Small Molecule Agonists and Allosteric Enhancers of Human TRH Receptor: Confirmation Screen for Agonists. shares compounds with TRHR enhancer-1. TRHR-expressing cells, agonist activation read-out. Potency, µM (series often up to 46.1 µM), without a hit: at the top dose activation, usual class: activators. 8% of 970 active. AID 493078, 2011; note: potency is the fitted concentration of half-maximal effect; 0% is about no effect; nearly all actives have a fitted effect of over 75% in size
Starred values were filed as active, the others as inactive; ? = inconclusive; . = not tested or not shown. Most compounds without a hit are left out; they make up all but 0.81% or so of the library. Unless noted, calls come from the whole dose curve; as a rule, active = well fitted curve in the direction sought with a large enough effect; inconclusive = small, poorly fitted or top-dose-only effect, or another doubt; inactive = no such curve, though single readings can be large; an effect the other way counts as inactive or inconclusive.

SMILES	TRHR agonist-1	TRPML1 agonist	TRHR enhancer-1	TRPML1 inh	PTAP TSG101 blk	TRHR enhancer-2	TRHR agonist-2
COc1cc(C(=O)Nc2cccc(-c3cn4cccnc4n3)c2)cc(OC)c1OC	0	-1	63*	5	-8%	10	0%
Cn1cccc1/C=C1\CCC/C(=C\c2cccn2C)C1=O	53*	?	3	-10	?	1	18µM*
COc1nc(-c2ccc(C)cc2)ccc1-c1noc(-c2cccnc2)n1	1	?	2	-13	0%	.	.
Cc1cccc(NC(=O)CSc2nnc(C3CC3)n2CC2CCCO2)c1C (configuration not stated)	0	-1	-7	-6	0%	.	.
COc1ccc([N+](=O)[O-])cc1NC(=O)c1cn(-c2ccc(Cl)cc2)c(=O)c2ccccc12	0	0	72*	4	-5%	?	1%
COC(=O)c1ccccc1NC(=O)CCCn1nc([N+](=O)[O-])c(Br)c1C	28	1	0	-9	0%	-7	2%
Cc1ccc(-c2noc(CSc3nnc(Cc4cccs4)n3-c3ccccc3)n2)cc1	1	1	3	0	-6%	.	.
COc1ccc(C(C)(C)C)cc1NC(=O)c1ccc[n+]([O-])c1	1	-1	53*	-1	0%	8	1%
CC(C)(C)c1ccc(OCCCC(=O)NNC(=O)c2ccccc2O)cc1	0	1	41*	27	-1%	-4	0%
COc1ccc2nc(NC(=O)C3CC(=O)N(c4ccc5c(c4)OCCO5)C3)sc2c1 (configuration not stated)	0	0	49*	6	-1%	?	-1%
CN(Cc1ccccc1)C(=S)NC(=O)c1ccc(-c2ccccc2)cc1	-1	1	4	-8	0%	.	.
Cc1nc(N2CCOCC2)nc(OC(C)C)c1[N+](=O)[O-]	0	5	58*	-5	-8%	1	2%
Clc1ccc2nc[nH]c2c1	.	0	.	.	.	.	.
CCCCN(CCCC)c1ccc(Cn2ccc3ccccc32)cc1	.	0	.	.	.	.	.
Cc1ccc(OCc2cc(C(=O)N(C)Cc3cnn(-c4ccccc4C)c3)no2)cn1	-1	1	43*	13	-1%	-6	0%
CC(C)(C)NC(=O)CSc1nc2cccnc2n1C1CCCCC1	-1	2	51*	26	-2%	-14	-1%
Cc1ccc(NC(=O)CSCC(=O)NCc2ccco2)cc1	0	0	46*	-3	54%	2	1%
CSC1=NSC2=NC(=O)/C(=C\c3ccc(OC(=O)c4ccco4)cc3)C(=N)N12	0	0	1	-3	1%	.	.
COc1ccc2[nH]c(O)c(N=NC(=N)N)c2c1	1	1	62*	-9	0%	2	-1%
CC(C)(C)c1ccc(C(=O)NCC(=O)OC(C(=O)Nc2cc(C(F)(F)F)ccc2Cl)c2ccccc2)cc1 (configuration not stated)	1	.	-11	.	.	.	.
Cc1cc(=O)oc2c(CN3CCCC3)c(O)c(Cl)cc12	-2	0	59*	-16	-5%	-12	3%
O=C1C(=O)C(c2ccc(O)cc2O)Oc2cc(O)cc(O)c21 (configuration not stated)	.	0	.	.	.	.	.
CN(C)c1ccc(/C=c2\[nH]c(=O)/c(=C\c3ccc(N(C)C)cc3)[nH]c2=O)cc1	.	3	.	.	.	.	.
Nc1cnccn1	.	-1	.	.	.	.	.
COc1ccc(O)c(C(=O)c2coc(=N)c(C(=O)Nc3ccc(SC(F)F)cc3)c2)c1	29	7	-5	-16	5%	-8	?
SMILES	TRHR agonist-1	TRPML1 agonist	TRHR enhancer-1	TRPML1 inh	PTAP TSG101 blk	TRHR enhancer-2	TRHR agonist-2
COc1ccc(Nc2nc(N)c([N+](=O)[O-])c(N3CCCC3)n2)cc1	0	6	3	13	-5%	.	.
CCOC(=O)c1[nH]c2ccc(F)cc2c1NC(=O)CN1CCc2cc(OC)c(OC)cc2C1	0	.	43*	.	.	3	0%
COc1ccc(NC(=O)c2ccc3nc(C)sc3c2)cc1	0	0	57*	-24	-9%	1	2%
COc1ccc(C2C(C(C)=O)=C(C)N=c3s/c(=C/c4ccc5c(c4)OCO5)c(=O)n32)cc1 (configuration not stated)	38*	.	-8	.	.	8	?
COc1ccc(-c2cn[nH]c2-c2ccc(OC)cc2O)cc1	-1	2	4	61	0%	.	.
COc1cc(CNCc2ccccn2)ccc1OCC(=O)NC1CCCCC1	-1	1	45*	9	-5%	1	-1%
CCN(CC)c1nc2c(s1)C(=O)NCCC2	0	1	51*	8	-4%	-5	0%
COc1ccc(CN(C)C(=O)C2CC(=O)N(c3ccc4c(c3)OCCO4)C2)c(OC)c1 (configuration not stated)	-2	3	65*	-9	0%	-8	-1%
COc1cc(CNc2ncc(-c3ccc(Br)cc3)n2C)cc(OC)c1O	0	-1	41*	-6	-2%	0	5%
CC(=O)c1ccc(NC(=S)Nc2cccc(S(=O)(=O)Nc3c(C)n(C)n(-c4ccccc4)c3=O)c2)cc1	3	-1	-2	52	0%	.	.
CCn1c(N)nc2c1c(=O)n(C)c(=O)n2C	1	0	44*	-9	-3%	2	-1%
Cc1cc(-c2nnc(SCCC(=O)Nc3ccccc3)o2)no1	1	0	6	-1	-5%	.	.
